Test [1] is described as follows: reducers of endogenous Her2 protein level, primary screen, SKBR3 breast tumor cells, AlphaScreen, ATP viability (AID 461;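 active means Her2 level under about 52% in both replicate screens, with viability over 70% of control, limit read from the data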;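 on Her2 level: lower value means less Her2 protein in the cells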;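 on viability: percent of carrier control wells set as 100% viability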). The conditions noted are these: 18-24 h, measured here: SKBR3 viability, ATP luminescence, at 10 µM. In general terms: Bead proximity is the source of the signal in Alpha formats.
The target of test [2] is Receptor tyrosine-protein kinase erbB-2 (Homo sapiens) (UniProt P04626). Described as above. The following applies: 18-24 h, at 10 µM, stronger effect = lower value.
Sequence of Receptor tyrosine-protein kinase erbB-2 (Homo sapiens) (P04626 whole entry, looked up): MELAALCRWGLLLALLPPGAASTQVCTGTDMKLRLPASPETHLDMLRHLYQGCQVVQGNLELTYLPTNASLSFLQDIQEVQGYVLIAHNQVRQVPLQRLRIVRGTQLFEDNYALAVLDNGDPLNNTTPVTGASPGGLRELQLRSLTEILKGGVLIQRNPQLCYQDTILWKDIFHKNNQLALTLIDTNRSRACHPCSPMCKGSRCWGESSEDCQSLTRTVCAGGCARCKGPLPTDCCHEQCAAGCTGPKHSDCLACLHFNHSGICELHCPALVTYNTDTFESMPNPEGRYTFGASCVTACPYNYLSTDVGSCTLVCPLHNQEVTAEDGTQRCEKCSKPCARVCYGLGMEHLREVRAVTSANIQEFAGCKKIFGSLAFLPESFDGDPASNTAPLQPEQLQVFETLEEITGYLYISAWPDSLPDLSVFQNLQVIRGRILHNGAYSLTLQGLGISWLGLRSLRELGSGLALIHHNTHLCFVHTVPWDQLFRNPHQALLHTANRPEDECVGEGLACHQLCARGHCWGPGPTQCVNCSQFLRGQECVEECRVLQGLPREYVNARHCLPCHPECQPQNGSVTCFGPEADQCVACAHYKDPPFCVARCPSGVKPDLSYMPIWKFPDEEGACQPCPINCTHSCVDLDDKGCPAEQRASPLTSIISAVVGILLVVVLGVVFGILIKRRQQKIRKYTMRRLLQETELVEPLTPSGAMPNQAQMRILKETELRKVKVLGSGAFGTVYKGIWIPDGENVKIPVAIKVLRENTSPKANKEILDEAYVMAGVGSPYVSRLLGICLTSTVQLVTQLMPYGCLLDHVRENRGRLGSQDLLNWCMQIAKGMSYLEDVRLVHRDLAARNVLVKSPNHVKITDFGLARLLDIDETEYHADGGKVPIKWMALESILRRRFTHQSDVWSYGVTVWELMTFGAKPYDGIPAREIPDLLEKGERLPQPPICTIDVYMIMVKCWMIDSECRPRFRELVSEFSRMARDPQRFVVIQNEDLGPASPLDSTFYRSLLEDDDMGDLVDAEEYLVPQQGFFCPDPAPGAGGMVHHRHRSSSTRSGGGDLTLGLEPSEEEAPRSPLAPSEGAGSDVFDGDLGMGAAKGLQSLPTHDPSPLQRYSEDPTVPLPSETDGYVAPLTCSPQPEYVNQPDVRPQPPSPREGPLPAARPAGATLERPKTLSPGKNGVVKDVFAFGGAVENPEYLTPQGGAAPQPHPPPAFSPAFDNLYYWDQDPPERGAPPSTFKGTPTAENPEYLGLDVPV
The nature of test [3]: SK-BR-3 cell growth inhibitors, pilot screen, 24 h, human (AID 572;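 active means viability at or below 10% of carrier control in both of two separate runs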;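 further: compound exposure lasted between 18 and 24 h rather than exactly 24 h; 100% = carrier-treated control wells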). The following applies: SK-BR-3 viability, CellTiter-Glo luminescence, at 10 µM, stronger effect = lower value. (ATP-based viability assays read luminescence as a measure of living cells.)
The nature of test [4]: HUVEC growth inhibition – cell-based, human, primary screen (AID 575;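 active means viability at or below 30% in both replicate assays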;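 further: 100% = median of untreated cell wells with 0.1% DMSO on each plate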). The following applies: HUVEC proliferation, CellTiter-Glo luminescence, 72 h; at 10 µM; stronger effect = lower value.
A short description of test [5]: growth inhibitors of H69AR lung tumor, primary screen, human, duplicate replicates (AID 580;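 active means viability at or under a set limit in both replicates, limit being median viability minus 3 SD, cut at about 48% in these data, passing the limit was not always enough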;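 further: 100% = mean luminescence of untreated wells and 0% = no signal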). The conditions noted are these: H69AR lung tumor cells viability, ATP luminescence, 72 h; at 10 µM; stronger effect = lower value.
A short description of test [6]: reversal of MRP1-mediated doxorubicin resistance, pilot screen, H69AR cells, doxorubicin co-treatment (AID 601;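 active means viability loss from added drug above about 55%, and viability with drug at most 40%, in both replicates, limit read from the data, passing the limit was not always enough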). The conditions noted are these: CellTiter-Glo, 72 h, at 10 µM; for differential viability (reversal): stronger effect = higher value.
Test [7] can be described thus: 384-well plate pilot, post-Golgi transport modulator project, inhibition of yeast transport mutant growth (AID 636; in the data active means inhibition above about 31%). The following applies: absorbance 615 nm, about 18 h, stronger effect = higher value.
The nature of test [8]: growth suppression of yeast trafficking mutant, preliminary HTS, modulators of trafficking downstream of Golgi apparatus project, 1536-format plate, OD 615 nm (AID 637; in the data active means inhibition above about 30%). The conditions noted are these: yeast transport mutant growth, absorbance 615 nm, 18 h; stronger effect = higher value.
Test [9] can be described thus: OD615 S. cerevisiae growth inhibition, permissive medium, pilot counter-assay, permissive growth control for S. cerevisiae lifespan shortening project (AID 705;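 active means growth inhibition above 25% in both replicates, a cutoff set 3 SD above the mean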). The conditions noted are these: OD615, 24 h, at 10 µM, stronger effect = higher value.
Test [10] is described as follows: Restrictive medium S. cerevisiae growth inhibition, OD615, pilot screen of yeast lifespan reduction project, restrictive growth control (AID 706;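 active means growth inhibition above a set limit, 3 SD over mean compound inhibition, in both replicates, cut at about 43% in these data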;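 further: modified DeaD lifespan yeast strain shifted to restrictive glucose medium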). The following applies: OD615, 48 h, at 10 µM, stronger effect = higher value.
The nature of test [11]: viability gain of MRP-1-high H69AR cells under doxorubicin, pilot screen, MRP-1 activator project, CellTiter-Glo, duplicate (AID 807;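 active means viability increase at or above a cutoff of the median across tested compounds plus 3 SD, cut at about 8.5% in these data, passing the limit was not always enough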;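 further: compound pretreatment 18-22 h then 72 h combined with doxorubicin; 0% = doxorubicin alone and 100% = vehicle without doxorubicin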). The conditions noted are these: H69AR viability with doxorubicin, CellTiter-Glo luminescence; at 10 µM; stronger effect = higher value.
Test [12] in a line: growth suppression of beta-catenin knockout HCT116, pilot screen, human colon tumor cells (AID 823;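 active means cell viability at or below a set limit in both duplicate runs, the limit being the all-compound median minus 4 SD, cut at about 23% in these data, passing the limit was not always enough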;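 further: 0% = wells killed by 20 µM Hyamine and 100% = untreated DMSO cell wells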). The conditions noted are these: CellTiter-Glo, 60 h, at 10 µM, stronger effect = lower value.
Test [13] is described as follows: growth suppression of PTEN-deleted HCT116, pilot screen, cell-based, HCT116 clonal line, CellTiter-Glo (AID 824;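 active means viability at or below 27.92% in each of two runs, the all-compound median minus 4 SD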;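 further: 0% = 20 µM Hyamine control and 100% = vehicle cell control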). The conditions noted are these: 60 h, at 10 µM, stronger effect = lower value.
A short description of test [14]: inhibitors of the yeast RAM network, pilot screen, dse1pr::URA3 reporter, 5-FOA selection (AID 869).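 Further: 0% = DMSO wells with no growth and 100% = 10 µM 1-NA-PP1 with full growth; RAM network block rescues cells from 5-FOA so hits raise OD615 growth.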 The conditions noted are these: S. cerevisiae dse1pr::URA3 5-FOA growth, OD615, 2 d; at 10 µM; stronger effect = higher value; strain carries analog-sensitive mutant Cbk1 kinase.
Test [15] is described as follows: RAM signaling pathway blockade in yeast – S. cerevisiae, Pdr1DBD-CYC8 efflux-inhibited sensitized strain, primary screen (AID 1298;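 active means RAM network inhibition above 8.4% in each of two replicates, 3 SD over the compound average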;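 further: 0% = DMSO untreated cells without growth and 100% = 10 µM 1-NA-PP1 full growth; higher means more yeast growth rescued from 5-FOA killing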). The conditions noted are these: S. cerevisiae cbk1-as DSE1-URA3 strain, 5-FOA growth OD615, 2 d; at 50 µM; stronger effect = higher value.
The mark [16] stands for this setting: H69AR cells + 2 uM doxorubicin, measured here: viability with 2 uM doxorubicin, stronger effect = lower value.
The mark [17] stands for this setting: H69AR cells, compound alone cytotoxicity.

This note sets out measurements from PubChem BioAssay.

SMILES strings stand for the structures. Results filed as inconclusive are left out. Activity calls are given as the source filed them.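 How the source made its calls, unless noted: active means inhibition over a set limit, the all-compound mean plus 3 SD, in both replicate runs; inconclusive means over that limit in just one replicate run; inactive means at or under that limit in both runs.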

Usually viability stands for a read-out of living cells in per cent, often relative to untreated cells. What is called inhibition is the drop in the measured response relative to a control, in per cent. Take `CCn1cc(SCC(=O)Nc2cc(C)on2)c2ccccc21`: the viability in test [1] was 110%; in test [3] it was 110% (inactive); in test [4] it was 89.4% (inactive); in test [5], 84% (inactive); in [6] (setting [16]), 80.5%; in [6] (setting [17]), 84%. The viability in [12] and in test [13] was 92.3% (inactive) each time. Also, the Her2 level in [2] was 84% (inactive). Besides, the differential viability (reversal) in [6] (H69AR cells + 2 uM doxorubicin) is 3.56% (inactive). In addition, the inhibition in [7] was -4.13% (inactive); in test [8] it was -1.15% (inactive); in [14], 1.87% (inactive). The growth inhibition was -5.85% (inactive) in test [9] and -7.99% (inactive) in [10]. Moreover, in test [11], the viability increase is 1.09% (inactive). In addition, the RAM network inhibition in test [15] is 2.85% (inactive).
As for `COc1ccc(C2C(C(C)=O)=C(C)N=c3s/c(=C/c4ccc5c(c4)OCO5)c(=O)n32)cc1` (stereo not given), the viability in [1] is 85%; in [3], 85% (inactive); in test [4], 91.7% (inactive); in test [5] it was 112% (inactive); in [6] (setting [16]), 94.4%; in [6] (setting [17]), 112%. For the same compound, the viability is 90.1% (inactive) in test [12] and 83.9% (inactive) in test [13]. Besides, the Her2 level in test [2] is 97.5% (inactive). Further, in test [6] (H69AR cells + 2 uM doxorubicin), the differential viability (reversal) is 17.7% (inactive). In addition, the inhibition was -7.81% (inactive) in [7], -3.49% (inactive) in test [8] and 0.93% (inactive) in test [14]. Besides, the growth inhibition in test [9] was -11.4% (inactive); in [10], -17.4% (inactive). Besides, the viability increase in test [11] is 3.84% (inactive). Further, the RAM network inhibition in test [15] is -0.74% (inactive).
With `CC1CCN(c2nc3c(c(=O)[nH]c(=O)n3C)n2CCSc2ncccn2)CC1`, the viability is 96.5% in test [1]; 96.5% (inactive) in test [3]; 109% (inactive) in test [4]; 90.8% (inactive) in [5]; 90.4% in [6] (setting [16]); 90.8% in test [6] (setting [17]). The viability in test [12] and in test [13] was 102% (inactive) in each case. In addition, the Her2 level in test [2] is 97% (inactive). Moreover, the differential viability (reversal) in test [6] (H69AR cells + 2 uM doxorubicin) was 0.415% (inactive). The values for the inhibition in [7], in test [8] and in [14] were -4.4% (inactive), -5.17% (inactive) and 2.46% (inactive), respectively. The growth inhibition is 1.06% (inactive) in test [9] and -2.73% (inactive) in [10]. The viability increase in test [11] was -0.46% (inactive). In test [15], the RAM network inhibition was 2.81% (inactive).
Consider `CCOC(=O)Cn1ncc(-c2ccccc2)c1N`, for which the viability is 101% in test [1]; 101% (inactive) in [3]; 102% (inactive) in [4]; 93% (inactive) in test [5]; 86% in test [6] (setting [16]); 93% in test [6] (setting [17]). Moreover, the viability is 100% (inactive) in [12] and 94.5% (inactive) in [13]. In addition, in test [2], the Her2 level is 72% (inactive). The differential viability (reversal) in [6] (H69AR cells + 2 uM doxorubicin) was 7.02% (inactive). Also, the values for the inhibition in test [7], in test [8] and in test [14] were -7.95% (inactive), -1.43% (inactive) and 1.83% (inactive), respectively. The growth inhibition in test [9] is 2.3% (inactive); in test [10], -2.13% (inactive). In addition, in test [11], the viability increase was 0.83% (inactive). Also, the RAM network inhibition in [15] was 2.21% (inactive).
`COc1cccc(C(=O)Nc2cc(C)c3c(=O)oc4ccccc4c3n2)c1`: the viability in test [1] is 80.5%; in test [3], 80.5% (inactive); in test [4] it was 57.6% (inactive); in [5], 81.9% (inactive); in [6] (setting [16]), 101%; in [6] (setting [17]) it was 81.9%. The viability in [12] is 85.2% (inactive); in test [13], 81.7% (inactive). Moreover, the Her2 level in [2] is 62.5% (inactive). Also, the differential viability (reversal) in test [6] (H69AR cells + 2 uM doxorubicin) is -19.4% (inactive). The values for the inhibition in [7], in [8] and in test [14] were -6.53% (inactive), -4.67% (inactive) and 2.74% (inactive), respectively. In addition, the figures for the growth inhibition in test [9] and in [10] were -1.54% (inactive) and -1.12% (inactive), respectively. For the same compound, in test [11], the viability increase was 3.07% (inactive). Besides, in test [15], the RAM network inhibition was 4.69% (inactive).
